According to PubChem BioAssay AID1851 (National Center for Advancing Translational Sciences (NCATS), 2009):
Several values for one entry are separate records, joined by “and”; a condition that tells them apart may be missing. Equal values may be shown once. Hit rate of the full screen: of about 16,000 compounds, about 4,000 (25%) were called active. Roughly 26% stayed inconclusive and do not appear here. Calls follow the shape of the dose curve; as a rule, active = well fitted curve in the direction sought with a large enough effect; inconclusive = small, poorly fitted or top-dose-only effect, or effect the other way; inactive = no such curve, though single readings can be large or run the other way. These entries were drawn from the full list.

molecular target: Cytochrome P450 2C9 (Homo sapiens) (UniProt P11712); assay: Cytochrome panel assay with activity outcomes; details: recombinant CYP, pro-luciferin dealkylation, luminescence, p450-cyp2c9; series mostly up to 57.1 µM; activity, negative = inhibition: at the top concentration
Sequence (P11712 whole entry, looked up): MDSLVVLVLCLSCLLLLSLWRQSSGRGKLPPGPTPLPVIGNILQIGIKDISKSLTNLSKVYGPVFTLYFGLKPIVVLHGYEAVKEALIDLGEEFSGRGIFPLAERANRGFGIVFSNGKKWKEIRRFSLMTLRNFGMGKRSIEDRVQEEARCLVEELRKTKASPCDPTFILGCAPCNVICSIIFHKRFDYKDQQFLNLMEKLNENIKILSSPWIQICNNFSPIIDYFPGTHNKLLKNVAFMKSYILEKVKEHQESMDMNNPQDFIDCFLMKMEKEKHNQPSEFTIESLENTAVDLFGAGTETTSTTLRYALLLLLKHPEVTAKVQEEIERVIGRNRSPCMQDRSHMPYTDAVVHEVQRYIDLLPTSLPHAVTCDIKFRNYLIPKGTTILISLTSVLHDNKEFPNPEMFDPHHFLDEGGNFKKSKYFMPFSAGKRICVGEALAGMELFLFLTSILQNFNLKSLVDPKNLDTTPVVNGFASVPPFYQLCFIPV
% is scaled to controls: 0 for no effect and ±100 for the full control effect.

AC50, active:
CCOC(=O)c1sc(=N)n(-c2ccc(OC)cc2)c1C 3.16 µM
Cc1ccc(S(=O)(=O)N2CCOCC2)cc1NC(=O)COC(=O)CCC(=O)c1cccs1 14.1 µM
O=c1c(-c2ccccc2)nc2cnc(N3CCNCC3)nc2n1Cc1ccc(F)cc1 10 µM
O=[N+]([O-])c1cccc(-c2nc(-c3cccs3)c(-c3cccs3)[nH]2)c1 1.58 µM
O=c1cnc2cnc(Oc3cccc(Cl)c3)nc2n1Cc1ccc(F)cc1 7.94 µM
Cc1ccc2[nH]c3c(c2c1)CN(C(=O)CN1c2ccc(F)cc2CCC1C)CC3 (centres undefined) 10 µM
COC(=O)c1ccc(Oc2cc(C)nc(-n3nc(C)cc3C)n2)cc1 25.1 µM
COc1ccccc1OCCCOc1ccc([N+](=O)[O-])cc1Cl 11.2 µM
c1ccc(CN2c3ccccc3-c3nc4ccccc4n3C2c2ccccn2)cc1 (centres undefined) 7.94 µM
COc1ccc(OC)c(C2C(C(=O)Nc3nc4ccccc4s3)=C(C)NC3=C2C(=O)CCC3)c1 (centres undefined) 0.631 µM
O=S(=O)(NCc1cn2ccsc2n1)c1ccc(Oc2ccccc2)cc1 7.08 µM
CCc1c(C(C)O)oc2ccc3c(C)cc(=O)oc3c12 (centres undefined) 7.94 µM
CSc1cc2c(cc1C(F)(F)F)N(C(=O)Nc1cccnc1)CC2 0.00631 µM
CC(=O)N[C@@H](c1ccccc1)[C@]1(C)C[C@H]1[C@@H](C)C(=O)Nc1ccc2ccccc2c1 6.31 µM
CCc1ccccc1NC(=O)CSc1nc(-c2ccccc2)nn1C(=O)c1cccc([N+](=O)[O-])c1 0.447 µM
Clc1ccc2[nH]cc(-c3nnnn3-c3ccccc3)c2c1 5.01 µM
Cc1ccc(NC(=S)Nc2nc(CC(=O)Nc3ccccc3)cs2)cc1 2.82 µM
COC(=O)[C@@]1(Cc2ccccc2)[C@H]2c3cc(C(=O)N4CCCC4)n(Cc4ccc(O)c(OC)c4)c3C[C@H]2CN1C(=O)c1ccccc1 2.51 µM
Cc1ccc(S(=O)(=O)/C=C\C#N)cc1 12.6 µM
CCCCCCCOC1(c2ccccc2)OC(=O)c2ccccc21 (centres undefined) 8.91 µM
COc1ccc(Nc2ncc3c(n2)CC(c2ccc(C)cc2)CC3=O)cc1 (centres undefined) 5.01 µM
S=C1NC2=C(C(c3ccc(Br)cc3)N1)N1CCC2CC1 (centres undefined) 22.4 µM
Cc1ccc(Oc2ccccc2/C=C2\SC(=O)N(C)C2=O)cc1 10 µM
Cc1ccc(NC(=O)Nc2nc(-c3ccc(C)s3)cs2)cc1 3.55 µM

AC50, inactive:
CCN(CC)C(=O)CSc1nnc(-c2ccco2)n1N
O=C(O)c1ccccc1N/N=C\c1ccnc2ccccc12

activity, negative = inhibition, inactive:
CO[C@H]1COC(=O)[C@@H](Cc2ccccc2)NC(=O)[C@@H](C)COC(=O)C/C=C\[C@@H]1C 15.1% [at 11.4 µM]
CCCNC(=O)c1cc2c(C(F)(F)F)nn(C)c2s1 -27.8%
CC(C)(C)S(=O)(=O)c1cnc2c(-c3ccc(F)cc3)cnn2c1N -14%
Cc1cc(C)nc(NN2C(=O)/C(=C/c3ccccc3)SC2=S)n1 -17%
CON(C)C(=O)c1nnc2c(n1)[nH]c1ccccc12 -19% [at 11.4 µM]
O=C(Oc1oc(-c2ccco2)nc1C=Nc1ccc(Cl)cc1)c1ccco1 -2.59%
CN(C)c1ccc(N=C/C=C2\N(C)c3ccccc3C2(C)C)cc1 -10.6%
Clc1ccccc1C(Nc1cnccn1)Nc1cnccn1 1.92% [at 11.4 µM]
CCn1c(-c2ccc3ncccc3c2)n[nH]c1=S -26%
O=C(OC(C(=O)O)C(OC(=O)c1ccccc1)C(=O)NCc1ccccc1)c1ccccc1 (centres undefined) -12.8%
Cc1ccc(N(C(=O)c2csnn2)C(C(=O)NC(C)(C)C)c2cccs2)cc1 (centres undefined) -28.4%
Cc1ccc(S(N)(=O)=O)cc1NC(=O)/C=C/c1cccs1 -20.6%
CSC1(SC2=NCCN2)SC2(NCCN2)S1 -10.8% [at 11.4 µM]
O=C(O)c1cc(N=Cc2ccccc2O)cc(C(=O)O)c1 7.44% [at 11.4 µM]
CCCc1cc(=O)[nH]c(=S)[nH]1 14.6% [at 25.6 µM]
CN1CCN(c2ncc3ncc(=O)n(CCC#N)c3n2)CC1 12.2%
CSCC[C@@H]1NC(=O)C/C=C\[C@@H](C)COC(=O)[C@H](C)COC1=O -7.38% [at 11.4 µM]
CCSC(N)=Nc1ccc(C(F)(F)F)cc1 -14.4%
Cn1nccc1C(=O)Nc1ccc(Cl)cc1 -23%
CN1CCN(c2ncncc2-c2ccccc2Cl)CC1 -9.71% [at 2.29 µM]
Cc1ccc(S(=O)(=O)N(C)CC(=O)O/N=C(\N)c2ccccn2)cc1 30%
O=c1[nH]c2ccccc2c2ccccc12 -16.3%
CCN(CC)CCCN(Cc1cc2ccc(C)c(C)c2[nH]c1=O)C(=O)NC1CCCCC1 15.3%
c1ccc2c(NC3CCNCC3)nc(-c3ccoc3)nc2c1 -0.161% [at 2.29 µM]
O=C1C[C@@H](O)[C@@H](O)[C@H]2[C@@H]3C(=O)N(c4cccc(Oc5ccccc5)c4)C(=O)[C@@H]3CC[C@H]12 -10.3% [at 11.4 µM] and 1.22% [at 11.4 µM]
Cc1cnc(CNc2ncncc2-c2ccoc2)cn1 6.74% [at 2.29 µM]
NC(=O)Nn1c(CCC(=O)O)ccc1-c1ccc(F)cc1 -5.74%
c1csc(CNc2cc(-c3ccoc3)ncn2)c1 -7.77% [at 2.29 µM]
CCOC(=O)N/N=C1/C[C@@H](O)[C@@H](O)[C@@H]2[C@@H]3C(=O)N(c4cccc(Oc5ccccc5)c4)C(=O)[C@H]3CC[C@H]12 7.2% [at 11.4 µM]
COc1cccc(Cn2c(=O)c(-c3cc(F)cc(F)c3)nc3cnc(N(C)C)nc32)c1 -2.46%
CC(=O)OC[C@@H]1O[C@@H](O/N=C2/C[C@@H](O)[C@@H](O)[C@@H]3[C@@H]4C(=O)N([C@@H](C)c5ccccc5)C(=O)[C@H]4CC[C@@H]23)[C@H](OC(C)=O)[C@H](OC(C)=O)[C@@H]1OC(C)=O 16.3% [at 11.4 µM]
COc1ccccc1-c1ccc2ncnc(N(C)C)c2c1 -21.1% [at 2.29 µM]
Cc1cccc(CNc2cc(-c3ccc(N(C)C)cc3)ncn2)c1 -14.7% [at 2.29 µM]
COc1ccc(NC(=O)N2CCCC3(CCN(C(=O)c4cccn4C)CC3)C2)cc1 6.73%
O=C(c1cccc(F)c1)N1CCC2(CC1)CN(c1ccc(-c3ccccc3)cc1)C2 -14%
CC1(C(=O)CSc2nc3ccccc3s2)CCC(=O)O1 (centres undefined) -21.7%
Cn1c(-c2ccccc2)cnc1N 5.03%
Cc1cc(C(F)F)n2ncc(C(=O)NCc3ccccc3C(F)(F)F)c2n1 -63.8%
O=C(CNc1cccc(Cl)c1)c1ccc(Cl)cc1 -14.9%
O=C(c1cccc(F)c1)N1CCC2(CC1)CN(Cc1ccccc1)C2 -9.48%
O=C(NCc1ccc2c(c1)OCO2)C1CC(=O)N(C2CCCC2)C1 (centres undefined) -25%
CC(=O)N1CCC2(CC1)CN(c1ccccn1)C2 5.68%
N#C/C(=C\c1ccc(O)c(O)c1)C(=O)c1ccc(O)c(O)c1 11.7%
